Measurements from PubChem BioAssay (NCATS).
Where “and” joins values, the source holds several entries; their conditions need not be identical. Equal values may be shown once. Results filed as inconclusive are left out. Where a structure was tested more than once in an assay, its records may differ in their call. Calls of active or inactive are those of the source. The call rests on the fitted dose curve; in most records, active means well fitted cell-killing curve with a large enough effect; inconclusive means small, poorly fitted or top-dose-only effect, or effect the other way; inactive means no such curve, though single readings can be large or run the other way.

Assay: Viability qHTS for spleen associated tyrosine kinase inhibitor (SYKi) naive MV4-11 cells (AID 1963823); further: nearly all actives have a fitted effect of over 40% in size
Conditions: MV4-11 AML viability, CellTiter-Glo luminescence, 72 h; series mostly up to 45 µM
In short: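 CellTiter-Glo luminescence, 10 min room-temperature incubation, gave viability. Cells: naive MV4-11 (500/well), treated 72 hr at 37 C, 5% CO2.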
Potency means the concentration at half of the fitted maximal effect.

Row | SMILES | Potency
1 | FC(F)c1nc2ccccc2n1-c1nc(N2CCOCC2)nc(N2CCOCC2)n1 | 0.186 µM (active)
2 | OCCNC1CCCc2c1[nH]c1ccc(-c3ccccc3)cc21 (stereo not given) | 8.33 µM (active)
3 | Cc1ccc(C(=O)Nc2ccc(CN3CCN(C)CC3)c(C(F)(F)F)c2)cc1C#Cc1cnc2cccnn12 | inactive
4 | CNC(=O)c1c(-c2ccc(F)cc2)oc2cc(N(CCO)S(C)(=O)=O)c(C3CC3)cc12 | inactive
5 | NC1(c2ccc(-c3nc4ccn5c(=O)[nH]nc5c4cc3-c3ccccc3)cc2)CCC1 | 3.72 µM (active)
6 | CN(C)CCOC(c1ccccc1)c1ccccc1 | inactive
7 | COc1cc2nc(N3CCN(C(=O)c4ccco4)CC3)nc(N)c2cc1OC | 10.3 µM (active)
8 | c1nc2nc(Nc3ccc(N4CCOCC4)cc3)nc(NC3CCCCC3)c2[nH]1 | 224 nM (active) and 209 nM (active)
9 | CN1CCN(c2cc(C(=O)Nc3ccc4c(c3)-c3c(c(C(N)=O)nn3-c3ccc(F)cc3)CC4)c(Cl)cn2)CC1 | 4.11 µM (active)
10 | Cn1c(=O)c2c(ncn2CC(O)CO)n(C)c1=O (stereo not given) | inactive
11 | Cc1nc(N)sc1-c1ccnc(Nc2ccc(N3CCOCC3)cc2)n1 | 0.082 µM (active)
12 | N#CCNC(=O)c1ccc(-c2ccnc(Nc3ccc(N4CCOCC4)cc3)n2)cc1 | 0.411 µM (active)
13 | COc1cc(-c2nn(C3CCC(N4CCN(C(C)=O)CC4)CC3)c3ncnc(N)c23)ccc1NC(=O)c1cc2ccccc2n1C (stereo not given) | inactive and 2.63 µM (active)
14 | O=C(Nc1ccc(OC(F)(F)F)cc1)c1sccc1NCc1ccnc2ccccc12 | 5.25 µM (active) and 5.17 µM (active)
15 | C[C@H](NC(=O)C(=O)Nc1ccccc1C(C)(C)C)C(=O)N[C@@H](CC(=O)O)C(=O)COc1c(F)c(F)cc(F)c1F | 2.35 µM (active)
16 | CC1CCC(C(=O)N(c2cc(C#CC(C)(C)C)sc2C(=O)O)C2CCC(O)CC2)CC1 (stereo not given) | 16.4 µM (active)
17 | CC(Oc1ccc(O)cc1)(P(=O)(O)O)P(=O)(O)O | inactive
18 | Cc1cn[nH]c1 | inactive

Row | SMILES | Potency
19 | C[C@]12C=CC(=O)C=C1CC[C@@H]1[C@@H]2C(=O)C[C@@]2(C)[C@H]1CC[C@]2(O)C(=O)CO | inactive
20 | CNC(=O)c1c(F)cccc1Nc1nc(Nc2cc3c(cc2OC)CCN3C(=O)CN(C)C)nc2[nH]ccc12 | 2.59 µM (active) and 4.68 µM (active)
21 | c1cnc2cc3c(cc2n1)C1CNCC3C1 | inactive
22 | CCCCCCCCCC(=O)N[C@@H](Cc1c[nH]c2ccccc12)C(=O)N[C@H](CC(N)=O)C(=O)N[C@@H](CC(=O)O)C(=O)N[C@@H]1C(=O)NCC(=O)N[C@@H](CCCN)C(=O)N[C@@H](CC(=O)O)C(=O)N[C@H](C)C(=O)N[C@@H](CC(=O)O)C(=O)NCC(=O)N[C@H](CO)C(=O)N[C@@H]([C@@H](C)CC(=O)O)C(=O)N[C@@H](CC(=O)c2ccccc2N)C(=O)O[C@@H]1C | inactive
23 | S=C(NCc1ccc2c(c1)OCO2)N1CCN(c2ncnc3c2oc2ccccc23)CC1 | 3.32 µM (active)
24 | C[C@H](Cc1ccc(O)c(O)c1)[C@@H](C)Cc1ccc(O)c(O)c1 | 1.46 µM (active)
25 | c1ccc(CNc2nc(NCc3ccccc3)c3ccccc3n2)cc1 | 1.86 µM (active)
26 | NS(=O)(=O)c1ccc(Nc2nc(OCC3CCCCC3)c3[nH]cnc3n2)cc1 | 0.58 µM (active)
27 | Nc1nc(N)c2nc(-c3cccc(O)c3)c(-c3cccc(O)c3)nc2n1 | 13 µM (active)
28 | Cn1cnc2c1c(=O)[nH]c(=O)n2C | inactive
29 | O=C(CN1C(=O)C2(CCCC2)NC[C@H]1c1cc(F)cc(F)c1)Nc1ccc2c(c1)C[C@@]1(C2)C(=O)Nc2ncccc21 | inactive
30 | Cc1cccc(Nc2nc(N[C@@H]3CCCC[C@H]3N)ncc2C(N)=O)c1 | 0.934 µM (active)
31 | OC(c1cc(C(F)(F)F)nc2c(C(F)(F)F)cccc12)C1CCCCN1 (stereo not given) | 18.6 µM (active)
32 | COc1cc2c(Nc3ccc(NC(=O)c4ccccc4)cc3)ncnc2cc1OCCCN1CCOCC1 | 1.16 µM (active) and 1.86 µM (active)
33 | Cc1cccc2c1CC[C@H](CN1CCC(c3c(Cl)cccc3Cl)CC1)C[C@@H]2O | 3.26 µM (active)
34 | O[C@@H](CNC[C@H](O)[C@H]1CCc2cc(F)ccc2O1)[C@@H]1CCc2cc(F)ccc2O1 | 10.6 µM (active)
35 | CNC(=O)c1cc(Oc2ccc(NC(=O)Nc3ccc(Cl)c(C(F)(F)F)c3)cc2)ccn1 | 0.0211 µM (active)
